Source: PubChem (Sanford-Burnham Center for Chemical Genomics)
Hits are enriched below; roughly 4% of the tested compounds scored in any of these assays.
CF NFkB inh = cystic fibrosis NF-kB activation inhibition. 0.86% of 360,000 active. KKLEB NF-kB-GFP reporter, PAF-induced, GFP fluorescence overnight. inhibition, % at 5 µM;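 active means at least 50% inhibition at 5 µM, scaled per plate between neutral and stimulator controls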;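 further: PAF is a Pseudomonas aeruginosa culture filtrate used as stimulus; plate controls were PAF-stimulated DMSO wells for no effect and unstimulated DMSO wells for full effect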
TROY NFkB inh = blocks TROY-dependent signaling in reporter cells | inhibition, % at 10 µM | 0.98% of 360,000 active | Q293 LMP1-TROYcd NF-kB luciferase reporter, 4 h;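 active means compounds whose plate-normalised and pattern-corrected inhibition of the luciferase reporter signal at the single screening dose is 50% or more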
Peg3 prom inh-1 = reduces Peg3 promoter-driven luciferase expression in HeLa | AID 588405 | 1.7% of 360,000 active | inhibition, % at 20 µM | HeLa PEG-Prom luciferase reporter, luminescence, overnight;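 active means inhibition of at least 50% at 20 µM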
KKLEB tox = counter-screen for CF NF-kB inhibitors: cytotoxicity. KKLEB CF airway cells viability, ATPlite luminescence, overnight; stronger effect = lower value; cells stimulated with P. aeruginosa culture filtrate. activity change (cytotoxicity), % at 5 µM. 0.36% of 360,000 active;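 active means corrected activity change at or below -50% at 5 µM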
TWEAK-Fn14 inh = blocks TWEAK-Fn14 interaction in a reporter cell assay. TWEAK-stimulated Fn14 reporter cells, luciferase luminescence, 8 h. inhibition, % at 10 µM. 2% of 360,000 active. AID 1159606; in the data active means inhibition above about 50%
HIF-2a inh = inhibitors of HIF-2a. 0.72% of 360,000 active. inhibition, % at 18.8 µM. AID 624352. 786-0 RCC cells HIF-2a reporter, luciferase luminescence, overnight;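 active means inhibition of the luminescence signal of 40% or more relative to plate controls, in a single-dose primary screen at 18.75 µM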
Peg3 prom inh-2 = confirmation of Peg3 promoter inhibitors | inhibition, % at 20 µM | 84% of 1,300 active | HeLa PEG-Prom luciferase reporter, luminescence, overnight | AID 602417 | shares compounds with Peg3 prom inh-1;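 active means at 20 µM dose, 40% or more inhibition averaged across four replicates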
CF NFkB conf = CF NF-kB inhibition confirmation, single concentration | shares compounds with CF NFkB inh | inhibition, % at 5 µM | KKLEB CF airway cells, PAF-induced NF-kB-GFP fluorescence, overnight | 64% of 1,300 active | AID 602472; in the data active means inhibition above about 40%;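 further: stimulus PAF is a Pseudomonas aeruginosa filtrate and not platelet activating factor; plate controls were DMSO wells with stimulus for no effect and unstimulated DMSO wells for full effect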
Mdm2-MdmX confirm = Mdm2/MdmX (human) interaction inhibition, confirmed | shares compounds with HIF-2a inh | SaOS-2 split-luciferase Mdm2/MdmX complementation, luminescence | inhibition, % at 8 µM | 99% of 740 active;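 active means mean inhibition of the luminescence signal across two replicates at or above 26 percent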
Target sequence (O15151 whole entry, looked up): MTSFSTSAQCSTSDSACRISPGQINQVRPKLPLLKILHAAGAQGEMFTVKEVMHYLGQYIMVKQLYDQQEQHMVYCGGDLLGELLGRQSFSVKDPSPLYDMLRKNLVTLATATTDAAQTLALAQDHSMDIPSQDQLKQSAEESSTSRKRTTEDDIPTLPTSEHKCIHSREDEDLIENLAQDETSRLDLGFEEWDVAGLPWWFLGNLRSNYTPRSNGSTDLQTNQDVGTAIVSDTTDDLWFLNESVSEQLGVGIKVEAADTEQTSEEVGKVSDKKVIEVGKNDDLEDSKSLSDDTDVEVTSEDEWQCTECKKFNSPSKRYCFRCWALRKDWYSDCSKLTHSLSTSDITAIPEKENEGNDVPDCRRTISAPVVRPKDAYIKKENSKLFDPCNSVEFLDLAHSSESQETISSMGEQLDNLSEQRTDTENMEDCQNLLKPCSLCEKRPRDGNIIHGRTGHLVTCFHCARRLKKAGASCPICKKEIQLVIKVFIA
Target sequence (Q00987 whole entry, looked up): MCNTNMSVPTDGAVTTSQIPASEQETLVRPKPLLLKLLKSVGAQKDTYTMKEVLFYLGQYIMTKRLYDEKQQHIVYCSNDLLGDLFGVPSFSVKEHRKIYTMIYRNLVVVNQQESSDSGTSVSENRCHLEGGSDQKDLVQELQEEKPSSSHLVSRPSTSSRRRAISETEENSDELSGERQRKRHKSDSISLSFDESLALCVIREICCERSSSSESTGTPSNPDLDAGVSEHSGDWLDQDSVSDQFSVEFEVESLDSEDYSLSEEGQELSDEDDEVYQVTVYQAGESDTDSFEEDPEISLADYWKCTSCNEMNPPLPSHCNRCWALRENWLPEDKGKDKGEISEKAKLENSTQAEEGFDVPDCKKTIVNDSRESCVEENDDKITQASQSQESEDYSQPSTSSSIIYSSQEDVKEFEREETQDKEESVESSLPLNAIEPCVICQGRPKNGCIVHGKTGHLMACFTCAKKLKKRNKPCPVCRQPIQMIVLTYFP
HIF-2a inh conf = HIF-2a inhibition, single concentration confirmation | shares compounds with HIF-2a inh | 786-0 RCC cells, HIF-2a luciferase reporter luminescence, overnight | inhibition, % at 18.8 µM | 56% of 1,800 active | AID 651580;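 active means mean inhibition across four replicates of at least 40 percent at the single tested concentration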
HIF-1a cs = HIF-1a inhibition counter-screen for HIF-2a hits; 72% of 1,800 active; MiaPaCa-2 HIF-1a luciferase reporter, desferoxamine, overnight; shares compounds with HIF-2a inh; inhibition, % at 18.8 µM;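 active means mean inhibition of the reporter signal across four replicates at the single tested dose of 50% or more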
* = called active by the depositor; . = no result given.

SMILES | CF NFkB inh | TROY NFkB inh | Peg3 prom inh-1 | KKLEB tox | TWEAK-Fn14 inh | HIF-2a inh | Peg3 prom inh-2 | others
CCOC(=O)Cc1csc(NC(=S)NC(=O)c2ccccc2C)n1 | 6 | -10 | -8 | 3 | 5 | 54* | . | HIF-2a inh conf=58*;HIF-1a cs=17
Cc1ccc(C(=O)Nc2ccc3c(c2)OCCO3)c(C)c1 | -19 | 59* | 68* | -29 | 85* | 52* | 35 | HIF-2a inh conf=70*;HIF-1a cs=45
C(=Cc1cnc2ccccc2n1)c1ccc2c(c1)OCO2 | -31 | 81* | 69* | -65* | 98* | 59* | 85* | HIF-2a inh conf=92*;HIF-1a cs=99*
CC(=O)c1c(NCCc2ccccc2)nc(=S)n(-c2ccccc2)c1C | -16 | -4 | 101* | 13 | -21 | 92* | 99* | HIF-2a inh conf=-11;HIF-1a cs=20
O=C(CC12CC3CC(CC(Br)(C3)C1)C2)NC1=NCCS1 | 2 | -4 | 14 | 12 | -1 | 19 | .
Cc1cc(C(=O)NCc2cc(C)n(C)n2)sc1-c1ccccc1 | 4 | 2 | -32 | 19 | 22 | -47 | .
CCCC(=O)N1CCCC(c2cc(C(=O)Nc3ccccc3)no2)C1 (stereo not drawn) | 4 | 83* | 54* | -1 | 95* | 43* | 47* | HIF-2a inh conf=66*;HIF-1a cs=71*
COC(=O)Cc1[nH]n(-c2nc3ccccc3s2)c(=O)c1C(C)=Nc1ccc(Cl)cc1 | 11 | 44 | 94* | -15 | 17 | 85* | 94* | HIF-2a inh conf=93*;HIF-1a cs=102*
O=C(COC(=O)/C=C/c1ccc(Cl)c(Cl)c1)NC1CCS(=O)(=O)C1 (stereo not drawn) | -18 | -15 | 9 | 4 | -9 | 10 | .
COc1cc(SC)ccc1C(=O)Nc1ccccc1 | -22 | -72 | -230 | -4 | 16 | -253 | .
CCOC(=O)Cc1csc(NC(=S)NC(=O)c2ccc(F)cc2)n1 | -12 | 9 | 1 | -8 | 0 | 86* | . | HIF-2a inh conf=89*;HIF-1a cs=59*
O=[N+]([O-])c1ccc(S(=O)(=O)c2ccccc2)nc1 | 108* | 58* | 97* | -88* | 54* | 75* | 97* | Mdm2-MdmX confirm=103*;HIF-2a inh conf=65*;HIF-1a cs=79*
O=C(/C=C/c1ccccc1)c1ccccc1 | -7 | -22 | -24 | -4 | -6 | -62 | .
COc1cc([C@H]2Oc3cc([C@H]4Oc5cc(O)cc(O)c5C(=O)[C@@H]4O)ccc3O[C@@H]2CO)ccc1O | 20 | 17 | -7 | -1 | -13 | 1 | .
C/C(=N\NC(=O)c1n[nH]c2c1CCC2)c1cccs1 | 15 | 63* | 94* | -25 | 96* | 72* | 72* | HIF-2a inh conf=83*;HIF-1a cs=50
CC(C)n1c(SCc2ccccc2F)nc2c1c(=O)n(C)c(=O)n2C | 57* | 34 | 25 | -5 | 30 | 21 | . | CF NFkB conf=58*
COCCn1c(C)cc(C(=O)COC(=O)c2ccccc2Br)c1C | 14 | 92* | 78* | -36 | 105* | 48* | 69* | HIF-2a inh conf=42*;HIF-1a cs=76*
COc1ccc2sc(N(CCCN(C)C)C(=O)c3ccc(S(=O)(=O)N4CCc5ccccc5C4)cc3)nc2c1 | 74* | 17 | 101* | -98* | -263 | 82* | 98* | Mdm2-MdmX confirm=95*;HIF-2a inh conf=32;HIF-1a cs=106*
CCOC(=O)C1(CCc2ccccc2)CCN(C(=O)CCn2cnnn2)CC1 | 3 | -52 | -131 | 1 | -37 | -134 | .
COc1ccc(S(=O)(=O)N2CCC(C(N)=O)CC2)cc1C(=O)N1CCCCCC1 | -21 | -13 | 6 | 5 | 9 | 6 | .
Cn1c(SCC(=O)Nc2ccc(F)cc2)nc2c([nH]c3ccccc32)c1=O | 48 | -14 | 43 | -43 | 2 | 25 | .
C(=C\c1ccccc1)/C=N/N1CCN(Cc2ccccc2)CC1 | -22 | -59 | -128 | 1 | -110 | -179 | .
O=C(N/N=C/c1ccccc1C(=O)O)c1cccc(S(=O)(=O)N2CCOCC2)c1 | -32 | -2 | -18 | 29 | 8 | 11 | .
CCCCCc1ccc(OCCCC[n+]2cccc(C)c2)c(CCCCC)c1 | 58* | 59* | 97* | -47 | 70* | 95* | 97* | Mdm2-MdmX confirm=102*;HIF-2a inh conf=33;HIF-1a cs=106*
NC(=O)c1sc2nc3c(c(-c4ccco4)c2c1N)CCCC3 | 65* | 10 | 11 | -11 | -17 | 22 | . | CF NFkB conf=80*
SMILES | CF NFkB inh | TROY NFkB inh | Peg3 prom inh-1 | KKLEB tox | TWEAK-Fn14 inh | HIF-2a inh | Peg3 prom inh-2 | others
O=C(c1ccccn1)N1N=C2/C(=C/c3ccccc3)CCCC2C1c1ccccc1 (stereo not drawn) | 9 | -10 | -3 | -5 | 9 | -4 | .
Cc1cc(C(=O)COC(=O)c2ccccc2O)c(C)n1CC1CCCO1 (stereo not drawn) | 31 | 90* | 85* | -22 | 106* | 90* | 92* | HIF-2a inh conf=95*;HIF-1a cs=98*
Cc1ccccc1NC(=O)Cc1nc(COC(=O)c2ccc(S(C)(=O)=O)c([N+](=O)[O-])c2)cs1 | 77* | 46 | 101* | -16 | 69* | 33 | . | CF NFkB conf=25;Mdm2-MdmX confirm=100*
COc1ccc(-c2cc3nc(C)n(N)c(=O)c3s2)cc1 | -17 | 81* | 95* | -39 | 101* | 87* | 95* | Mdm2-MdmX confirm=95*
COc1ccc2cc(-c3ccccc3)ncc2c1 | -42 | -27 | -308 | -23 | 42 | -187 | .
O=c1c2ccccc2sc2ccc(C#CC3(O)CCCCC3)cc12 | -25 | 92* | 79* | -85* | 107* | 87* | 92* | HIF-2a inh conf=94*;HIF-1a cs=104*
CCN1CCN(c2nc(-c3ccccc3)c3ccccc3n2)CC1 | 9 | 3 | 24 | -3 | 15 | -8 | .
COc1cc(NS(C)(=O)=O)ccc1Nc1c2ccccc2nc2ccccc12 | -119 | -86 | 102* | 10 | -213 | 55* | 93* | Mdm2-MdmX confirm=98*
COc1ccc(N2CCN(C(=O)[C@H](C)NC(=O)c3ccccc3Cl)CC2)cc1 | -9 | -12 | 5 | 7 | 26 | 2 | .
Cc1ccc(S(=O)(=O)N2CCN(C(=O)CCn3nc(C)c(C)c3C)CC2)cc1 | 0 | -19 | 0 | -3 | -2 | 17 | .
CCCCCC(O)CCCC(=O)O (stereo not drawn) | -13 | 1 | 6 | 10 | -11 | 11 | .
COc1cc([C@H]2OC[C@H]3[C@@H]2CO[C@@H]3c2ccc(O[C@H]3O[C@H](CO)[C@@H](O)[C@H](O)[C@H]3O)c(OC)c2)ccc1O[C@@H]1O[C@H](CO)[C@@H](O)[C@H](O)[C@H]1O | -18 | -16 | -8 | 9 | 9 | 10 | .
